From PubChem BioAssay
A selection: hits, their analogues and other compounds. The true share with any hit is near 5.3%.
HIF activator: HIF pathway transcriptional activation. U2OS HRE-luciferase reporter, luminescence; normalized: DMSO 0%, desferrioxamine 100%. AID 1910. actives 0.32% (n = 300,000). activation, % at 7.5 µM (by protocol);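 active = mean activation of at least 10% of the iron chelator positive control signal, with at least half of replicates also reaching 10%; inconclusive = mean and replicate majority disagree about reaching 10%; inactive = mean and most replicates under 10%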
Mot1-301 SUMO: blocks SUMOylation pathway, rescuing yeast Mot1-301 growth | AID 2716 | S. cerevisiae Mot1-301 growth rescue, ATP luminescence, 38.5C; percent above DMSO median, 100 means doubled | growth rescue, % at 18.8 µM | actives 1% (n = 320,000);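 active = every valid replicate shows activation above 250% relative to neutral control wells; inactive = the rest, any valid replicate at or below 250%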
M18AAP inhibitor: blocks P. falciparum M18 aspartyl aminopeptidase | recombinant PfM18AAP, H-Glu-NHMec fluorogenic cleavage | inhibition, % at 7.35 µM | actives 1.2% (n = 290,000);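 active = inhibition above the campaign mean inhibition over all tested compounds plus 3 SD, cut at about 28% in these data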
ALR H2O2 inh: inhibitors of human sulfhydryl oxidase ALR; actives 3.8% (n = 290,000); inhibition, % (concentration not given with the values); AID 485317; purified ALR, DTT oxidation, H2O2 HRP-luminol luminescence;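 active = mean replicate inhibition above about 79%, with every replicate also reaching it, limit read from the data; inconclusive = only one of the two criteria met; inactive = mean below limit and not every replicate reaching it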
Target sequence (P55789 whole entry, looked up): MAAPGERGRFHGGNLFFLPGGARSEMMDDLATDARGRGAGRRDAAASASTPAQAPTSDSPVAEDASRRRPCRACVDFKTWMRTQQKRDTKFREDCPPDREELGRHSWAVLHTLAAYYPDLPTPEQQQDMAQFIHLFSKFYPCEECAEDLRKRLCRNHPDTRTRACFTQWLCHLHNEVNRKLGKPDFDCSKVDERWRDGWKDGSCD
Large screens that a line does not name were inactive.

Cc1n[nH]c(C)c1SCC(=O)Nc1ccc(F)cc1	none
CCCCC1(C)OC(=O)C(=Cc2ccc(N(CC)CC)cc2)C(=O)O1 (configuration not stated)	ALR H2O2 inh 97
CC1(C)CC(=O)C2=C(C1)N(Cc1ccco1)C(=O)C2(NC(=O)c1ccc(Cl)cc1Cl)C(F)(F)F (configuration not stated)	ALR H2O2 inh 98
COC(=O)CCCc1nc2ccccc2s1	none
COc1ccc(CCNC(=O)CS(=O)Cc2nc(-c3ccc(C)cc3)oc2C)cc1OC (configuration not stated)	ALR H2O2 inh 99.0
COc1ccc(CCNC(=O)Nc2ccc(F)cc2F)cc1OC	none
Clc1c(CSc2nc3ccccc3o2)nc2ccccn12	ALR H2O2 inh 98
O=C(COc1cc(Cl)c(Cl)cc1Cl)Nn1cnnc1	M18AAP inhibitor 30
CCc1c(C2(O)CCCCC2)[nH]c2cc(C(F)(F)F)ccc12	Mot1-301 SUMO 325.0
CCOc1cc(/C=C2\SC(=S)N(Nc3ccccc3)C2=O)ccc1O	ALR H2O2 inh 80.7
CCc1nnc(NC(=O)CSc2nnc(Cc3ccccc3)n2Cc2ccccc2)s1	none
O=C(NCCCN1CCOCC1)c1nn2c(C(F)(F)F)cc(-c3ccco3)nc2c1Cl	none
COC(=O)CCC(=O)NC(=S)Nc1ccc(S(=O)(=O)N2CCCC2)cc1	none
Oc1ccc(Cl)cc1-c1cc(-c2ccccc2)n[nH]1	Mot1-301 SUMO 343
Oc1c(N=Nc2ccccn2)ccc2ccccc12	HIF activator 33.6
Oc1c(C(Nc2cccc(C(F)(F)F)c2)c2cccnc2)ccc2cccnc12 (configuration not stated)	none
CC1CCN(c2ccc(NC(=O)Cc3ccccc3)cc2)CC1	none
CC(=O)c1[nH]c(C)c(C(=O)N2CCCC(Nc3ccc(C(C)C)cc3)C2)c1C (configuration not stated)	none (no result: Mot1-301 SUMO, ALR H2O2 inh)
Cc1noc(C)c1NC(=O)Nc1cccc2c1O[C@H](CN(C)C(=O)Nc1ccc(C(F)(F)F)cc1)[C@@H](C)CN([C@H](C)CO)C2=O	none (no result: HIF activator, M18AAP inhibitor)
CCOC(=O)c1nnn2c1nc(Nc1cccc(C(F)(F)F)c1)c1ccccc12	none
O=C(O)Cc1sc(NC2CCCCC2)nc1-c1ccc(Cl)cc1	none
O=C(CSC(=S)N1CCOCC1)Nc1ccc(S(=O)(=O)Nc2ncccn2)cc1	none
COc1cccc(NC(=O)CN2CCN(c3ccc(F)cc3)CC2)c1	ALR H2O2 inh 97
COc1ccc(NC2CCCN(C(=O)CSc3ccccn3)C2)cc1OC (configuration not stated)	ALR H2O2 inh 99
O=c1c2ccccc2nc(N/N=C/c2ccc(O)cc2)n1O	none
CC1CC(C)CN(C(=O)c2nn(C)c3c2CSc2ccccc2-3)C1 (configuration not stated)	none
Cc1[nH]nc(N)c1-c1ccccc1	none
O=C(Nc1ccc(O)cc1)C1CCCN1S(=O)(=O)c1ccc(F)cc1 (configuration not stated)	ALR H2O2 inh 98.2
CCc1nnc(NS(=O)(=O)c2ccc(NC(=O)/C=C/c3ccc(F)cc3)cc2)s1	ALR H2O2 inh 98
COC(=O)c1cc(NCc2c(F)cccc2Cl)ccc1N1CCOCC1	ALR H2O2 inh 99
CC(=O)Nc1cccc(NC(=O)CSc2nnnn2Cc2ccccc2)c1	ALR H2O2 inh 99
COc1cc(/C=N/NC(=O)/C(=C/c2ccccc2)CCO)ccc1O	ALR H2O2 inh 99
CCc1nnc(NC(=O)CSc2nc3cccnc3n2Cc2ccccc2)s1	Mot1-301 SUMO 305.4
COc1ccc2cc(C(=O)NCc3ccco3)c(=O)oc2c1	none
CC(=O)Nc1ccc(S(=O)(=O)Nc2ccc(Nc3ccccc3)cc2)cc1	ALR H2O2 inh 99
C=CCn1c(-c2ccc([N+](=O)[O-])cc2)n[nH]c1=S	none
COc1ccc(/C=N/Nc2nc3ccccc3[nH]2)c(OC)c1OC	ALR H2O2 inh 98
CCn1c(=O)n(CC)c2cc(N3CCCC3)c(NC(=O)c3ccccc3F)cc21	none (no result: ALR H2O2 inh)
CCOC(=O)CSc1nc(=O)n2cccc(C)c2n1	none
COc1ccc(OCc2nc(C#N)c(NCCCn3ccnc3)o2)cc1	none
CC(=O)Nc1ccc(S(=O)(=O)Nc2nc3ccccc3nc2Nc2ccc3ccccc3c2)cc1	ALR H2O2 inh inconclusive
CCCN1CCN(C(=O)CCc2nnc3ccc(N4CCN(c5cccc(OC)c5)CC4)nn23)CC1	ALR H2O2 inh 99
COc1ccc(OC)c2c(C)cc(N3CCCN(C)CC3)nc12	ALR H2O2 inh 98
O=C(CCCc1c[nH]c2ccccc12)NCC1COc2ccccc2O1 (configuration not stated)	ALR H2O2 inh 98
COc1ccc(NC2c3ccccc3C(=O)N2c2cccnc2)cc1 (configuration not stated)	ALR H2O2 inh 88
CCn1c(SCC(=O)Nc2cccc(C(C)=O)c2)nnc1C(C)C	ALR H2O2 inh 99
CC(C)COc1ccc(C(=O)N2C(=O)c3ccc(N)cc3C2=O)cc1	none
C=CCn1c(-c2cccc(OC)c2)n[nH]c1=S	ALR H2O2 inh 96
COc1ccc(N(CC(=O)NC2CCCC2)C(=O)Cn2nnc(-c3ccc(F)cc3)n2)cc1	none
CC(=O)c1ccc(NC(=O)C2CCCN2S(=O)(=O)c2ccc(F)cc2)cc1 (configuration not stated)	none
CCN(c1ccc(NC(=O)COC(=O)c2cccs2)cc1)C(C)C	ALR H2O2 inh 98.8
Cc1c(C2(O)CCCCC2)[nH]c2cc(C(F)(F)F)ccc12	none (no result: HIF activator, M18AAP inhibitor)
COc1ccc(Br)cc1C(=O)Nc1ccccc1N1CCCC1	none (no result: M18AAP inhibitor)
COc1ccc(NC(=S)N(Cc2ccc(Cl)cc2)Cc2ccc(C(=O)O)cc2)cc1Cl	ALR H2O2 inh 96 (no result: Mot1-301 SUMO)
CNS(=O)(=O)c1cccc(C(=O)OCC(=O)N(Cc2ccccc2)C(C)(C)C)c1	none
C=CCn1c(-c2cccc(OC)c2OC)n[nH]c1=S	none
Cc1cccc(C)c1NC(=O)NCCCN1CCN(c2ccccc2)CC1	ALR H2O2 inh 82
CN(CC(=O)Nc1cccc(F)c1)C(=O)c1cc([N+](=O)[O-])ccc1N1CCOCC1	none (no result: M18AAP inhibitor)
Oc1ccc(Cl)cc1CNCC1CCCCC1	none (no result: HIF activator, M18AAP inhibitor, ALR H2O2 inh)
CCN1CCN(CCNC(=O)CS(=O)(=O)Cc2nc(-c3ccc(C)cc3)oc2C)CC1	none
CC1(C)c2cc(O)ccc2OC1N1CCOCC1 (configuration not stated)	ALR H2O2 inh 99
Cc1cc(-n2c(C)cc(C(=O)CSc3ncnc4ccccc34)c2C)no1	ALR H2O2 inh 98.3
CC(=O)NC(CC(=O)O)c1ccc([N+](=O)[O-])cc1 (configuration not stated)	none
COc1ccc(NC(=O)CSc2c(C)n[nH]c2C)cc1	ALR H2O2 inh 99
COC(=O)c1cc(NS(=O)(=O)c2cccc(Cl)c2)ccc1N1CCOCC1	none
COc1ccccc1-n1cnc2cc(NCc3ccccc3O)ccc21	ALR H2O2 inh 97.8
CC(=O)Nc1cccc(NC(=O)CSc2nc(=O)n(CCN3CCOCC3)c3c2CCCC3)c1	ALR H2O2 inh 99 (no result: M18AAP inhibitor)
CC(=O)Nc1ccc(S(=O)(=O)Nc2nc3ccccc3nc2Nc2ccc(N)cc2)cc1	ALR H2O2 inh 100
CCCn1c(=NC(=O)c2ccco2)c(C(=O)OCC)cc2c(=O)n3ccccc3nc21	none
Cc1ccc2nc(Nc3ccc(C)c(Cl)c3)c3nncn3c2c1	none
CC(C)c1nc(=S)n(-c2ccccc2)[nH]1	ALR H2O2 inh 90
